According to PubChem BioAssay AID1423 (NMMLSC, 2008):
About 750 (0.34%) of roughly 220,000 compounds were called active. Rule as the data show it: active = response below about 60% or above about 140%; inactive = in between. This excerpt belongs to a sample that is enriched for actives.

Molecular target: Guanine nucleotide-binding protein G(o) subunit alpha (Homo sapiens) (UniProt P09471)
Experiment: RGS8-Galphao binding modulators, primary screen, biochemical, multiplexed bead flow cytometry (AID 1423);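 also: Galphao activated as the GDP aluminium fluoride complex binding bead-coupled RGS8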
Details: at 10 µM, actives lie on both sides

Guanine nucleotide-binding protein G(o) subunit alpha (Homo sapiens), sequence (P09471 whole entry, looked up): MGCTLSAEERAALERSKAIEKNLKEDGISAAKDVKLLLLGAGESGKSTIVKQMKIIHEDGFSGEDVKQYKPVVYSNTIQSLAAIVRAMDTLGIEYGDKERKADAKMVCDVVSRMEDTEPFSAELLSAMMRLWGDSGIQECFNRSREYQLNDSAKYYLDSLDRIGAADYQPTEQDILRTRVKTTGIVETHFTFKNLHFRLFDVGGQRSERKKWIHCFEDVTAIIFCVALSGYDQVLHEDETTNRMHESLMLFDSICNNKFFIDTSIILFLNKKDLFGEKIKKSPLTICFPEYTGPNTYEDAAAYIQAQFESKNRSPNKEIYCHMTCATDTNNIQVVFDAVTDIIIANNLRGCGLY

Row | Structure (SMILES) | response (percent of control binding)
1 | CCc1cc(C(=O)c2ccc(OC)cc2)c(NC(=O)CN2CCN(C)CC2)s1 | 107% (inactive)
2 | COC(=O)C1=C(C)N(c2ccc(C)cc2)/C(=C/c2ccc(O)cc2)C1=O | 99.9% (inactive)
3 | CC(C)Cc1nc(Nc2ccc(S(=O)(=O)N3CCCC3)cc2)c2nnn(Cc3ccccc3)c2n1 | 141% [activator] (active)
4 | COc1cc(C2C(C(=O)c3ccc(C)o3)=C(O)C(=O)N2CCc2ccccc2)ccc1O (centres undefined) | 101% (inactive)
5 | COc1ccc(CC(=O)n2nc(-c3cccnc3)nc2N)cc1 | 101% (inactive)
6 | CCSc1nc(C)c(CCOc2cccc(C)c2)c(=O)[nH]1 | 101% (inactive)
7 | O=C(CN1CCOCC1)Nc1ccccc1 | 145% [activator] (active)
8 | CC[C@H]1OC(=O)[C@H](C)[C@@H](O[C@H]2C[C@@](C)(OC)[C@@H](O)[C@H](C)O2)[C@H](C)[C@@H](O[C@@H]2O[C@H](C)C[C@H](N(C)C)[C@H]2O)[C@](C)(O)C[C@@H](C)[C@@H]2N[C@@H](COCCOC)O[C@H]([C@H]2C)[C@]1(C)O | 85.8% (inactive)
9 | O=[N+]([O-])C(=c1ccc2c(c1)N1C3=C(CCCC3)CC3CCCCC31N=2)[N+](=O)[O-] (centres undefined) | 43.8% (active)
10 | COc1ccc(CNCCCO)cc1OC | 108% (inactive)
11 | Cc1ccc(N2C(=O)C3C(c4ccccc4)(C2=O)C3(c2ccccc2)c2ccccc2)cc1 (centres undefined) | 23.3% (active)
12 | CCn1c(CNS(=O)(=O)c2ccc(Cl)cc2)n[nH]c1=S | 100% (inactive)
13 | Cn1c(=NC(=O)C2CC2)sc2cc(F)cc(F)c21 | 96.6% (inactive)
14 | CC(C)(C)C(=O)NNC(=O)c1ccc(Oc2cc(Cl)cc(Cl)c2)o1 | 104% (inactive)
15 | Cc1onc(-c2ccc(Cl)cc2)c1-c1ccnn1S(=O)(=O)c1ccc(Cl)cc1 | 98.9% (inactive)
16 | CN(C)S(=O)(=O)c1cccc(NC(=O)COC(=O)/C=C/c2cccs2)c1 | 102% (inactive)
17 | CCC(=O)Nc1nc(OC)cc(OC)n1 | 100% (inactive)
18 | Cc1ccc(Cn2ccc(NC(=O)C3C4CCC(C4)C3C(=O)O)n2)cc1 (centres undefined) | 102% (inactive)
19 | NS(=O)(=O)c1ccc(CCNC(=O)c2ccc(Cl)cc2[N+](=O)[O-])cc1 | 102% (inactive)
20 | CCOc1cc2[nH]c(=S)n(CCN3CCCCC3C)c(=O)c2cc1OCC (centres undefined) | 111% (inactive)
21 | N=C1C(=O)OCC1c1ccccc1NC(=O)CN1CCCCC1 (centres undefined) | 100% (inactive)
22 | O=C(O)/C=C/c1ccc(OCCCF)cc1 | 98% (inactive)
23 | O=C(CSc1ncn[nH]1)Nc1nsc(-c2ccccc2)n1 | 79% (inactive)
24 | NC(=O)C1(N2CCCCC2)CCN(C(=S)Nc2ccc(Cl)cc2)CC1 | 129% (inactive)
25 | O=C(CN1CCOCC1)Nc1c(Cl)cc(Cl)cc1Cl | 96% (inactive)
26 | CCOC(=O)N1CCN(C(=O)COc2ccc(Cl)cc2C)CC1 | 101% (inactive)
27 | CC(C)(C)NC(=O)NC(=O)COC(=O)Cc1c(F)cccc1Cl | 99.5% (inactive)

Row | Structure (SMILES) | response (percent of control binding)
28 | Oc1ccc2ccccc2c1N=Nc1nccs1 | 99.8% (inactive)
29 | Nc1ccc(C(=O)OCC(=O)NC2CCS(=O)(=O)C2)cc1[N+](=O)[O-] (centres undefined) | 6.98% (active)
30 | Oc1ccc(-c2onc3ccc(Cl)cc23)cc1 | 144% [activator] (active)
31 | COc1cc(OC)nc(NC(=O)CCl)n1 | 100% (inactive)
32 | Cc1c(C(=O)Nc2ccccc2Cl)oc2ccc(S(=O)(=O)N3CCC4(CC3)OCCO4)cc12 | 105% (inactive)
33 | Cc1nnc(-c2ccc(Oc3ccc(C)c(C)c3)c([N+](=O)[O-])c2)o1 | 99.2% (inactive)
34 | Cc1ccc(S(=O)(=O)CC(=O)Nc2c(C)n(C)n(-c3ccccc3)c2=O)cc1 | 97.4% (inactive)
35 | COc1ccc(CNC(=O)C2CCC(CNc3c(N4CCOCC4)c(=O)c3=O)CC2)cc1 (centres undefined) | 103% (inactive)
36 | COc1ccc(NC(=S)N2CCc3cc(OC)c(OC)cc3C2)cc1 | 103% (inactive)
37 | COc1ccc(OC)c(-n2c(-c3ccn[nH]3)n[nH]c2=S)c1 | 98.6% (inactive)
38 | C[C@@H]1NC(=O)c2cc([N+](=O)[O-])cc(F)c2NCCC[C@@H](C(N)=O)NC(=O)[C@H](CC(N)=O)NC1=O | 100% (inactive)
39 | O=C(Cn1nnc(N2CCCCC2)n1)c1ccc(Cl)c(Cl)c1 | 97.6% (inactive)
40 | CC(=O)c1ccc(N=C2SCCCN2C(=O)C2CCCCC2)cc1 | 95.4% (inactive)
41 | O=C(CCSc1ccccc1)N1CCN(c2ccccc2F)CC1 | 99.9% (inactive)
42 | Cc1ccc(S(=O)(=O)N2CCC(C(=O)N[C@@H](C)C(=O)NCc3ccco3)CC2)cc1 | 103% (inactive)
43 | COC(=O)c1c(NC(=O)CN2CCN(S(=O)(=O)c3ccccc3[N+](=O)[O-])CC2)sc2c1CCC(C)C2 (centres undefined) | 104% (inactive)
44 | CONC(=O)c1cc(OCC(F)(F)F)ccc1OCC(F)(F)F | 103% (inactive)
45 | O=C(NNc1c2ccccc2nc2ccccc12)c1cc2ccccc2cc1O | 98.1% (inactive)
46 | COc1cccc2c(N/N=C/c3ccco3)cc(C)nc12 | 96.9% (inactive)
47 | COc1cc(CCC(=O)OCC(=O)Nc2cccc(S(N)(=O)=O)c2)cc(OC)c1OC | 95.2% (inactive)
48 | O=C(Oc1cccc(N2C(=O)C3C4c5ccccc5C(c5ccccc54)C3C2=O)c1)c1ccco1 (centres undefined) | 102% (inactive)
49 | CCOC(=O)NNc1cc(C(F)(F)F)ccn1 | 133% (inactive)
50 | COc1ccc(C(=O)COC(=O)c2ccc3ccccc3n2)cc1 | 28.9% (active)
51 | O=C(COC(=O)/C(=C/c1cccs1)c1cccs1)NCc1ccccc1Cl | 85.8% (inactive)
52 | CCc1ccc(C(=O)OCC(=O)Nc2cccc(S(=O)(=O)NC3=NCCCCC3)c2)cc1 | 104% (inactive)
53 | Cc1c(C(=O)Nc2cccc(-c3nnc4n3CCCCC4)c2)oc2ccccc12 | 101% (inactive)
54 | Cc1ccc(NC(=O)NCC(c2cccnc2)N2CCOCC2)cc1 (centres undefined) | 103% (inactive)
